Screening results deposited in PubChem by National Center for Advancing Translational Sciences (NCATS).
HT1080-NT tox – qHTS for induction of synthetic lethality in tumor cells producing 2HG: qHTS for the HT-1080-NT fibrosarcoma cell line; hit rate 1.6% among 360,000; Potency, µM (doses to about 46.1 µM), without a hit: top-dose activity, negative = less viability, hits mostly cytotoxic; HT-1080-NT fibrosarcoma viability, CellTiter-Glo ATP luminescence, 48 h;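 further: NT is the 2HG producing partner of a matched IDH1 knockdown line; potency means the concentration at half of the fitted maximal effect; 0% = DMSO-treated cells and -100% = media-only wells without cells; nearly all actives have a fitted effect of over 55% in size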
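Viability of the 2HG-overproducing fibrosarcoma line after 48 hours of compound exposure at 37 degrees C was determined by luminescence with CellTiter-Glo, and concentration-effect curves were then fitted and categorized.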
KB-V1 MDR tox – qHTS assay for MDR1-selective chemotherapeutics: Primary screen using the drug-selected MDR subline cells KB-V1. KB-V1 MDR cells viability, CellTiter-Glo, 72 h. Potency, µM (titrated, usually from 46.1 µM), actives largely listed as cytotoxic. hit rate 3.4% among 400,000; further: potency means the concentration at half of the fitted maximal effect; nearly all actives have a fitted effect of over 60% in size
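In this primary screen, KB-V1 cells overexpressing P-gp are incubated with library compounds (lowest to highest concentration) for 72 h at 37 degrees C before a luminescent ATP viability read.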
KB-3-1 cytotox – qHTS assay for MDR1-selective chemotherapeutics: Primary screen using the parental adenocarcinoma cell KB-3-1; KB-3-1 viability, CellTiter-Glo ATP luminescence, 72 h; hit rate 1.4% among 400,000; AID 1347075, 2019; Potency, µM (series often up to 46.1 µM), most hits filed as cytotoxic; further: potency means the concentration at half of the fitted maximal effect; nearly all actives have a fitted effect of over 60% in size
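72 h, 37 °C compound treatment of KB-3-1 parental cells; CellTiter-Glo added, 10 min, luminescence read. Data corrected against DMSO-only plates and normalized before curve fitting.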
HT1080 IDH1KD tx – qHTS for induction of synthetic lethality in tumor cells producing 2HG: qHTS for the HT-1080-IDH1KD cell line; HT-1080 IDH1 knockdown viability, ATP luminescence, 48 h; Potency, µM (top dose mostly 46.1 µM), without a hit: at the top dose activity, negative = toxicity, most hits filed as cytotoxic; hit rate 2% among 360,000; AID 686971, 2013;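 further: potency means the concentration at half of the fitted maximal effect; 0% = DMSO wells and -100% = cell-free medium wells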
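CellTiter-Glo luminescence after 48 h compound exposure at 37 degrees C of IDH1-knockdown HT-1080 cells in 5% FBS RPMI. %Activity scaled between DMSO wells and cell-free media wells, with curves fitted and assigned curve classes.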
IL-1B inflam inh – qHTS for Inhibitors of Inflammasome Signaling: IL-1-beta AlphaLISA Primary Screen. THP-1 LPS/ATP IL-1B secretion, AlphaLISA, 16 h; stronger effect = lower value. activity change, % at 57.5 µM. hit rate 4.7% among 360,000; in the data active means activity change below about -50%; inconclusive means mostly about -30% to -49%
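THP-1 cells pretreated 1 hr with compounds (up to 57.5 uM final), then stimulated with LPS (250 ng/mL final) plus ATP (1.25 mM final); secreted IL-1B measured by AlphaLISA after 16 hr, decreased signal indicating inhibition.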
Numbers without * were called inactive; i = inactive; ? = inconclusive; · = no result shown. Rows were chosen to be rich in hits. Some 8.8% of all compounds tested hit in one or more screens of this group. Unless noted, the call rests on the fitted dose curve; in most records, active means well fitted curve in the direction sought with a large enough effect; inconclusive means small, poorly fitted or top-dose-only effect, or another doubt; inactive means no such curve, though single readings can be large; an effect the other way counts as inactive or inconclusive. Unless noted, on the % scale 0 is the no-effect control and ±100 the full control effect.

SMILES | HT1080-NT tox | KB-V1 MDR tox | KB-3-1 cytotox | HT1080 IDH1KD tx | IL-1B inflam inh
CC(CNC(=O)C1CCN(S(=O)(=O)c2ccc3c(ccn3C)c2)CC1)c1ccccc1 (stereo not drawn) | · | i | i | · | ·
CCOC(=O)CNC(=O)C12CC3CC(CC(C3)C1)C2 | 15% | i | i | 14% | 12
CCOC(=O)C1=C(CNCc2ccc(C)cc2)NC(=O)NC1c1ccc(OC)cc1 (stereo not drawn) | ? | ? | ? | 9.2µM* | 15
COC(=O)/C(C#N)=C/c1c(N2CCN(c3ccccc3)CC2)nc2ccccn2c1=O | 2% | i | i | 1% | -7
COc1ccc(S(=O)(=O)N(Cc2ccco2)Cc2cc3ccccc3[nH]c2=O)cc1 | -24% | ? | i | -20% | -26
CCOC(=O)Cc1csc(NC(=O)CCS(=O)(=O)Cc2ccccc2)n1 | ? | i | i | 10µM* | 2
COC(=O)/C=C/C(=O)N1CCN(c2ccccc2)CC1 | 19% | i | i | 21% | -91*
COc1cc(C(=O)NN=Cc2ccc(N(C)C)cc2)cc(OC)c1OC | 3.7µM* | 3.7µM* | 1.5µM* | 2.9µM* | 0
COc1ccc(-n2c(-c3ccc(Br)cc3)c[n+]3c2CCC3)cc1 | ? | i | 4.1µM* | ? | -67*
CC(C)C(=O)NC(c1ccco1)c1ccc2cccnc2c1O (stereo not drawn) | 4.1µM* | 4.6µM* | 4.1µM* | ? | 121
Cc1cc(C)cc(OCc2nnc(SCC(=O)N3CCCCC3)o2)c1 | 0% | ? | i | 2% | 4
Cc1nc(C(F)(F)F)ccc1C(=O)N1CCC1(C)C(=O)NS(=O)(=O)c1ccc2ccccc2c1 (stereo not drawn) | -1% | i | i | ? | 0
CN(C)CCCNc1cc(N2CCN(C3CCCCC3)CC2)c2noc3c2c1C(=O)c1ccccc1-3 | · | ? | i | · | ·
CC1(C)COC(/C=C/c2cccc([N+](=O)[O-])c2)=N1 | ? | i | ? | ? | -107*
CCCC(=O)Nc1ccc(-c2csc(-c3cccnc3)n2)cc1 | 5% | ? | i | 3% | -30
CCOC(=O)C1(C)CCN1C(=O)c1ccco1 (stereo not drawn) | 28% | i | i | 0% | 11
Cc1ccc(NCc2nc3ccccc3n2C)cc1C | -19% | i | i | -11% | 15
O=C(NCCCN1CCN(CCCNC(=O)c2cccc(Cl)c2)CC1)c1cccc(Cl)c1 | -1% | ? | i | 1% | -57*
O=C(NNC(=S)NC1CCCCC1)c1cccs1 | 6% | 23µM* | i | 4% | 1
Cc1ccc2c(c1)C1CN(C)CCC1N2S(=O)(=O)c1ccccc1F (stereo not drawn) | -12% | i | i | -6% | -51*
Cc1ccc(Cn2c(SCC(=O)NCc3ccco3)nc3ccsc3c2=O)cc1 | -3% | i | i | -15% | -11
Cc1cc(C)cc(C(O)c2ncc(-c3ccc(F)cc3)[nH]2)c1 (stereo not drawn) | -26% | i | i | -19% | 2
CCN(CC)CCn1c(NCc2cc(OC)ccc2OC)nc2ccccc21 | -8% | ? | i | -9% | -6
O=C(NNc1ccccc1)c1ccc(Cl)c(Cl)c1 | ? | 18µM* | i | -9% | -10
O=S(=O)(c1ccccc1)c1cnc(-c2cccnc2)nc1-c1ccc(Cl)cc1Cl | -15% | i | ? | ? | -23
SMILES | HT1080-NT tox | KB-V1 MDR tox | KB-3-1 cytotox | HT1080 IDH1KD tx | IL-1B inflam inh
CC1CC2=C(NC(=S)NC2c2cccc(F)c2)/C(=C/c2cccc(F)c2)C1 (stereo not drawn) | -29% | ? | ? | ? | -64*
CN(C)c1ccc(CNC(=O)C2COc3ccccc3C2)cc1 (stereo not drawn) | · | i | i | · | ·
CC(C)(C)OC(=O)N1CCN(c2nc(-c3cccs3)nc3ccccc23)CC1 | 2% | · | · | 1% | ·
COc1cccc(/C=N/Nc2cc(-n3nc(C)cc3-c3ccccc3)ncn2)c1O | ? | ? | ? | ? | 58
COc1cccc(Nc2nc(C(N)C3CCCCC3)cs2)n1 (stereo not drawn) | ? | i | i | 16µM* | 0
S=C(Nc1ccc(-c2nc3ccccc3[nH]2)cc1)Nc1cccnc1 | ? | i | i | ? | -17
Cc1nn(-c2ccccc2)c2sc(C(=O)N3CCc4ccccc4C3)cc12 | -28% | 18µM* | i | ? | ?
Cc1ccc2c(c1)nnn2C1CCN(CC(=O)NCCc2ccccc2)CC1 | -1% | ? | i | 4% | -68*
CCOc1ccc(C(=O)/C=C/c2ccc(OC)c(OC)c2)cc1 | -13% | ? | i | -16% | -106*
O=C(Nc1cccc(Cl)c1)N1CCN(C/C=C/c2ccccc2)CC1 | -17% | ? | i | -16% | -51*
CCc1nc(N2CCN(C(=O)c3ccco3)CC2)c2oc3ccccc3c2n1 | ? | 21µM* | i | ? | -27
O=S(=O)(Nc1ncnc2scc(-c3ccc(F)cc3)c12)c1cc(F)ccc1F | -12% | 18µM* | ? | -1% | 72
Cc1cccc(NC(NC(=O)Cc2ccccc2)C(Cl)(Cl)Cl)c1 (stereo not drawn) | 2% | ? | ? | 1% | -8
CCCCOc1ccc(C(=O)N/N=C/c2cn[nH]c2-c2ccc(OC)c(OC)c2)cc1 | ? | i | i | -17% | -56*
Cc1ccc2c(c1)N(CC(=O)Nc1nccs1)C(=O)CO2 | 5% | i | i | 5% | 3
Cc1ccc(NC(=O)Cn2c(=O)n(CCCCC(=O)NCCc3ccccc3)c(=O)c3ccccc32)cc1 | · | i | i | · | ·
O=C1OCCN1C(=O)[C@H]1[C@H](c2ccccc2)C(c2ccccc2)=NN1c1ccc(Br)cc1 | -17% | i | i | -16% | -7
CC1(C(=O)Nc2ccc3c(c2)OCO3)CCN1C(=O)C1CCCCC1 (stereo not drawn) | 11% | ? | i | 6% | -1
C[C@@H]1CN([C@@H](C)CO)C(=O)CCCn2nncc2CO[C@@H]1CN(C)C(=O)OCc1ccccc1 | -1% | i | i | 12% | 29
Cn1nc(C(C)(C)C)cc1C(=O)N1CCCCC1c1cc(C(=O)Nc2ccccc2Cl)no1 (stereo not drawn) | ? | ? | ? | ? | -5
CN(C)CCCNc1nc2cc(-c3cnn(Cc4ccccc4)c3)sc2c(=O)n1C | 9.2µM* | i | i | 23µM* | -3
